# Records with an inconclusive call do not appear. Where a call stands in place of a potency, no number is given. The source made the active and inactive calls. Unless noted, calls follow the shape of the dose curve; as a rule, active = well fitted curve in the direction sought with a large enough effect in the repeat runs; inconclusive = weak or mixed curves; inactive = no such curve, though single readings can be large; an effect the other way counts as inactive or inconclusive.
# Columns and labels:
# [1] = qHTS assay to identify small molecule antagonists of the estrogen receptor alpha (ER-alpha) signaling pathway using the BG1 cell line in the presence of 0.1 nM 17-beta-estradiol - cell viability counter screen (AID 1259241); also: nearly all actives have a fitted effect of over 40% in size
# Method in brief: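 Cells were plated and left 24 hr, compounds in DMSO were pinned in, 17beta-estradiol was added to 0.1 nM final, and after 22 hr CellTiter-Fluor reagent was added for 30 min before fluorescence was read.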
# [2] = qHTS assay to identify small molecule antagonists of the androgen receptor (AR) signaling pathway using the MDA cell line in the presence of 0.5 nM R1881 - cell viability counter screen (AID 1259242); also: nearly all actives have a fitted effect of over 45% in size
# Method in brief: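 Human breast carcinoma MDA-kb2 cells, cultured without CO2, receive compounds alongside 0.5 nM (final) R1881 agonist. After 16 hr at 37C, viability is taken as live-cell protease signal.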
# [3] = biological target: Estrogen receptor (Homo sapiens) (UniProt P03372); test: qHTS assay to identify small molecule antagonists of the estrogen receptor alpha (ER-alpha) signaling pathway using the BG1 cell line in the presence of 0.1 nM 17-beta-estradiol (AID 1259244); also: nearly all actives have a fitted effect of over 50% in size
# Method in brief: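 Seeding of stripped-serum-adapted VM7Luc4E2 cells, 24 h attachment, compound transfer, then 0.1 nM final 17beta-estradiol; after 22 h incubation, ONE-Glo reagent and luminescence reading.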
# [4] = qHTS assay to identify small molecule HDAC inhibitors (AID 1259364);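 also: wild-type HCT-116 cells with endogenous class I/II HDAC activity; top concentration of the series differs between compounds; nearly all actives have a fitted effect of over 45% in size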
# Method in brief: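 After a 2 hr compound incubation (37C, 5% CO2), HCT-116 cells seeded at 1,500/well the day before received HDAC-Glo reagent; signal read as luminescence after 30 min at room temperature.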
# [5] = qHTS assay to identify small molecule HDAC inhibitors - cell viability counter screen (AID 1259365); also: series mostly up to about 92 µM; nearly all actives have a fitted effect of over 50% in size
# Method in brief: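 Counter screen in wild-type HCT-116 cells: compounds dissolved in DMSO are pin-transferred onto overnight-plated cells and left 2hr at 37C. ATP-based CellTiter-Glo luminescence then measures viable cells.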
# [6] = qHTS assay to identify small molecule agonists of the sonic hedgehog signaling (Shh) pathway - cell viability counter screen (AID 1259366); also: nearly all actives have a fitted effect of over 50% in size
# Method in brief: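 Cells are plated at 2,000 per well and left 4hr at 37C, 5% CO2 before compound addition. After 23hr of treatment, CellTiter-Fluor reagent is added for 1hr at 37C and fluorescence is measured.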
# [7] = qHTS assay to identify small molecule antagonists of the sonic hedgehog signaling (Shh) pathway - cell viability counter screen (AID 1259367); also: nearly all actives have a fitted effect of over 55% in size
# Method in brief: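 Fluorescence read-out (CellTiter-Fluor, 1 hr at 37C) taken after 23 hr compound treatment of 3T3 Gli1-Luc cells stimulated with conditioned medium. Cells were seeded at 2,000 per well and pre-incubated 4 hr.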
# [8] = qHTS assay to identify small molecule agonists of the sonic hedgehog signaling (Shh) pathway (AID 1259368; calls by dose curve;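 also: NIH/3T3-derived 3T3Gli1-Luc cells carrying a stable Gli1-driven firefly luciferase reporter; series mostly up to about 92 µM; nearly all actives have a fitted effect of over 15% in size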)
# Method in brief: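 Stable NIH/3T3 Gli1-Luc reporter clone; 24 hr cpd exposure after a 4 hr settling period; luminescence endpoint.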
# [9] = qHTS assay to identify small molecule antagonists of the sonic hedgehog signaling (Shh) pathway (AID 1259369; calls by dose curve; also: nearly all actives have a fitted effect of over 45% in size; also: potency is read from the fitted curve at half-maximal effect)
# Method in brief: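 Gli1 transcriptional reporter (firefly Luc) in NIH/3T3 background, conditioned-medium activated. 24hr exposure, luminescence endpoint.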
# [10] = biological target: Estrogen receptor beta (Homo sapiens) (UniProt Q92731); test: qHTS assay to identify small molecule antagonists of the estrogen receptor beta (ER-beta) signaling pathway (AID 1259378; active = well fitted inhibition curve with a large enough effect in the signal ratio in the repeat runs, not every such curve was filed as active; the % refers to the signal ratio)
# Method in brief: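 ER-beta-UAS-bla HEK293T cells in 2% charcoal-stripped FBS medium treated with compound plus 1nM final 17-beta-estradiol for 16 hr at 37C. Beta-lactamase reporter read by FRET substrate fluorescence after 2 hours at room temperature.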
# [11] = qHTS assay to identify small molecule agonists of the androgen receptor (AR) signaling pathway in the presence of an antagonist - cell viability counter screen (AID 1259379);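 also: MDA-kb2 human breast cancer cells carrying an MMTV luciferase reporter; series mostly up to about 92 µM; nearly all actives have a fitted effect of over 25% in size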
# Method in brief: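 Counter screen for cell viability run in parallel with the AR agonist-mode luciferase assay. MDA-kb2 cells were co-treated with nilutamide (3.0uM final) and compounds, then incubated 16 hr at 37C, and CellTiter-Fluor fluorescence was measured.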
# [12] = qHTS assay to identify small molecule agonists of the estrogen receptor beta (ER-beta) signaling pathway - cell viability counter screen (AID 1259380); also: nearly all actives have a fitted effect of over 30% in size
# Method in brief: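 In this qHTS counter screen, HEK293T cells carrying an ER-beta/UAS beta-lactamase reporter, grown in 2% charcoal-stripped FBS, received compound for 16 hr; ATP-based CellTiter-Glo luminescence was then read after 30 min at room temperature.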
# [13] = biological target: Estrogen receptor (Homo sapiens) (UniProt P03372); test: qHTS assay to identify small molecule agonists of the estrogen receptor alpha (ER-alpha) signaling pathway in the presence of an antagonist (AID 1259383; calls by dose curve; also: top concentration of the series differs between compounds; nearly all actives have a fitted effect of over 15% in size)
# Method in brief: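 ER-alpha agonism measured under antagonist challenge: 10.0nM ICI-182,780 (final) plus compound, 15 concentrations, 22hr, VM7Luc4E2 ERE-luciferase cells. Read by luminescence.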
# [14] = qHTS assay to identify small molecule agonists or antagonists of the thyroid stimulating hormone receptor (TSHR) signaling pathway - wild type cell line counter screen (AID 1259384; calls by dose curve)
# Method in brief: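 Wild-type Hek293 cells, 800/well, 18 h at 37C, then compound with Ro20-1724 for 30 min RT. cAMP by HTRF (cAMP-d2/anti-cAMP cryptate), 1 h RT, fluorescence read. 15 concentrations, triplicates.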
# [15] = biological target: Thyrotropin receptor (Homo sapiens) (UniProt P16473); test: qHTS assay to identify small molecule antagonists of the thyroid stimulating hormone receptor (TSHR) signaling pathway (AID 1259385; calls by dose curve; also: nearly all actives have a fitted effect of over 20% in size)
# Method in brief: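 TSHR-HEK293 cells (800/well) plated 18 h, then compounds with Ro20-1724 and TSH at 1.5 ng/mL final, 30 min at room temperature. cAMP quantified by HTRF (cAMP-d2/anti-cAMP-cryptate, 1 h); 15 concentrations in triplicate.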
# [16] = biological target: Estrogen receptor beta (Homo sapiens) (UniProt Q92731); test: qHTS assay to identify small molecule agonists of the estrogen receptor beta (ER-beta) signaling pathway (AID 1259377; active = well fitted activation curve with a large enough effect in the signal ratio in the repeat runs, not every such curve was filed as active; the % refers to the signal ratio)
# Method in brief: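 Agonist mode cell assay in GripTite HEK293T cells expressing an ER-beta fusion that drives beta-lactamase from an Upstream Activator Sequence; 16 hr compound exposure at 37C, then 2 h LiveBLAzer B/G FRET substrate at room temperature, fluorescence read-out.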
# [17] = qHTS assay to identify small molecule antagonists of the estrogen receptor beta (ER-beta) signaling pathway - cell viability counter screen (AID 1259382); also: series mostly up to about 92 µM; nearly all actives have a fitted effect of over 55% in size
# Method in brief: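 HEK293T ER-beta-UAS-bla, 2% charcoal-stripped FBS; compounds + 1nM E2 16 hr 37C; CellTiter-Glo luminescence, 30 min RT.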
# [18] = biological target: Androgen receptor (Homo sapiens) (UniProt P10275); test: qHTS assay to identify small molecule antagonists of the androgen receptor (AR) signaling pathway using the MDA cell line in the presence of 0.5 nM R1881 (AID 1259243); also: nearly all actives have a fitted effect of over 50% in size
# Method in brief: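 Cells: MDA-kb2 (MMTV-luc). Stimulus: 0.5 nM R1881. Time: 16 hr, 37C, no CO2. Detection: ONE-Glo luminescence after 30 min at RT.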
# [19] = qHTS assay to identify small molecule phospholipidosis (PLD) inducers (AID 1259344; active = well fitted curve in the direction sought with a large enough effect; an effect the other way counts as inactive or inconclusive)
# Method in brief: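 Read-out is LipidTOX Red fluorescence (ex 595/em 615) imaged in HepG2 cells after 24 h compound exposure at 37 C, with Hoechst nuclear counterstain (ex 352/em 461) allowing per-cell normalisation.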
# [20] = biological target: Androgen receptor (Homo sapiens) (UniProt P10275); test: qHTS assay to identify small molecule agonists of the androgen receptor (AR) signaling pathway in the presence of an antagonist (AID 1259381; calls by dose curve; also: nearly all actives have a fitted effect of over 15% in size)
# Method in brief: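 AR antagonist background: nilutamide 3.0uM final. Cell line: MDA-kb2, MMTV-driven luciferase, responsive to both AR and GR. Exposure 16hr, 37C, no CO2; ONE-Glo luminescence.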
# Estrogen receptor (Homo sapiens), sequence (P03372 whole entry, looked up): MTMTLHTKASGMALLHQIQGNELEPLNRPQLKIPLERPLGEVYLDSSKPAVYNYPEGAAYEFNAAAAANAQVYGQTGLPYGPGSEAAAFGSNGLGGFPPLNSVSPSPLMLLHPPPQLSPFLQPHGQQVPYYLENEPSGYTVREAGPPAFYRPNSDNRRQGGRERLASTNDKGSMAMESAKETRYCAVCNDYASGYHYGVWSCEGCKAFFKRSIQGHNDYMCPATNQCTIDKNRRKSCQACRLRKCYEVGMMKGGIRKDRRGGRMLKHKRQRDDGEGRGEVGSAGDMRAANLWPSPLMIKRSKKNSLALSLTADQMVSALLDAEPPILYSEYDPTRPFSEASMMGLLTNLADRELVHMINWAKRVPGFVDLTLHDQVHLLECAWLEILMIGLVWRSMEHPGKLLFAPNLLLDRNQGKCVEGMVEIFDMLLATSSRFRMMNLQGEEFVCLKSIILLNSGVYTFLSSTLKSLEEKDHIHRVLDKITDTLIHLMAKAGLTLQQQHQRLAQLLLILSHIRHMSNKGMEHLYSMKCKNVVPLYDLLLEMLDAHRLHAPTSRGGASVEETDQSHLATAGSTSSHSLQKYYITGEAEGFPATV
# Thyrotropin receptor (Homo sapiens), sequence (P16473 whole entry, looked up): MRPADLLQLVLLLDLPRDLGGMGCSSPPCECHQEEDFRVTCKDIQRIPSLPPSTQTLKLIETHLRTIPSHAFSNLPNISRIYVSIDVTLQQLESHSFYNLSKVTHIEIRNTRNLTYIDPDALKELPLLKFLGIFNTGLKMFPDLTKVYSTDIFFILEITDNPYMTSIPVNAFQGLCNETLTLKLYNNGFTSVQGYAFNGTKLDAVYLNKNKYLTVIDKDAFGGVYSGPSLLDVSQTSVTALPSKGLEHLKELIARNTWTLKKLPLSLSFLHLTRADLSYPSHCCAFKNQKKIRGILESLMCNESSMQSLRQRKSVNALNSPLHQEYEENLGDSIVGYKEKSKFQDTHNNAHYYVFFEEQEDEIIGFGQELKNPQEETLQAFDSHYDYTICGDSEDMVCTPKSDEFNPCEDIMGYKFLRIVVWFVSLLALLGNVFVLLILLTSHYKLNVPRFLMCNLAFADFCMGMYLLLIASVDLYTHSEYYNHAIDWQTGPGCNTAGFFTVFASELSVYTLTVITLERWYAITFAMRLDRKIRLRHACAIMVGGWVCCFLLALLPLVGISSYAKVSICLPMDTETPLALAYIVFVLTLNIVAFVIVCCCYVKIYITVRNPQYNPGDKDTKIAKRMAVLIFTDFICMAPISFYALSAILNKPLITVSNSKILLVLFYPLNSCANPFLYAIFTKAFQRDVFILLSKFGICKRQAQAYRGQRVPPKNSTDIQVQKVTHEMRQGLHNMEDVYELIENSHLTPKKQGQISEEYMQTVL
# Estrogen receptor beta (Homo sapiens), sequence (Q92731 whole entry, looked up, the tested form may be a part): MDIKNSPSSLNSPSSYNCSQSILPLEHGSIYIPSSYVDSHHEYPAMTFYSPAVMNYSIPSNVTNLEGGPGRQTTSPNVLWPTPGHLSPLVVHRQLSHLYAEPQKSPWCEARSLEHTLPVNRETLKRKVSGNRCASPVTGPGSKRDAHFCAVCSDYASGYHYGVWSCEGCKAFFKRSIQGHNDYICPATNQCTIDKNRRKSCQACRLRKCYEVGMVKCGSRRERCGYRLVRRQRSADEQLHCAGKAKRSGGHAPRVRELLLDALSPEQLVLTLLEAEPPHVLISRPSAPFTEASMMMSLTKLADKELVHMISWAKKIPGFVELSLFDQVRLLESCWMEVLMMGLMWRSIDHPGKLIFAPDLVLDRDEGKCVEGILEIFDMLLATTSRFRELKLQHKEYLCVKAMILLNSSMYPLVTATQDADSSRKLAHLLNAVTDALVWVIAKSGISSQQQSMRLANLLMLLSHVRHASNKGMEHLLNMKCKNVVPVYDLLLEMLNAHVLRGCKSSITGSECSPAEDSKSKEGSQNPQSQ
# Androgen receptor (Homo sapiens), sequence (P10275 whole entry, looked up): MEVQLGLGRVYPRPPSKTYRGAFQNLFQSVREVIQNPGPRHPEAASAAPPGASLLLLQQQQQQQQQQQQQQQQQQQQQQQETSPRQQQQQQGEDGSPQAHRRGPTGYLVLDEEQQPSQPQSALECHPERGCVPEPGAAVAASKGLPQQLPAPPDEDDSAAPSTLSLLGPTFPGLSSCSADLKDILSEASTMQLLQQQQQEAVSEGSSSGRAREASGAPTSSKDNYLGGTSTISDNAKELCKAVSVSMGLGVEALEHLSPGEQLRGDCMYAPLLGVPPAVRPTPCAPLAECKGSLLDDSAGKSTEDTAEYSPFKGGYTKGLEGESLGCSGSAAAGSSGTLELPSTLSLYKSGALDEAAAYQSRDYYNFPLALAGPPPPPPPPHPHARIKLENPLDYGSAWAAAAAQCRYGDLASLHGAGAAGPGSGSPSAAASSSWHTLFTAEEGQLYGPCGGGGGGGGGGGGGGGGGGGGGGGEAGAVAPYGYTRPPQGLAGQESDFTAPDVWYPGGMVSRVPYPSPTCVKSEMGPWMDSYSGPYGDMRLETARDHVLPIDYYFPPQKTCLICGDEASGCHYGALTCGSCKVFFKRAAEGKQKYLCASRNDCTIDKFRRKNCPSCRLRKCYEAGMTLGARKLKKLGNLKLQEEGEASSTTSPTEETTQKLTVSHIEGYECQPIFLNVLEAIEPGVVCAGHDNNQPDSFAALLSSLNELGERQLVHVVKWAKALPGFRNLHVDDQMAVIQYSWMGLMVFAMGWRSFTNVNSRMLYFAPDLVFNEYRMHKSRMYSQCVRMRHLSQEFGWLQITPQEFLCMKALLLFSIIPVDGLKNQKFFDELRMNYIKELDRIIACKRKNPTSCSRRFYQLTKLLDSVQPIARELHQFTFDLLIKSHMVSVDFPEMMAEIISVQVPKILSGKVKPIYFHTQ
Compound,Potency [1],Potency [2],Potency [3],Potency [4],Potency [5],Potency [6],Potency [7],Potency [8],Potency [9],Potency [10],Potency [11],Potency [12],Potency [13],outcome [14],Potency [15],Potency [16],Potency [17],Potency [18],outcome [19],Potency [20]
CN(C)C(=O)Nc1cccc(OC(=O)NC(C)(C)C)c1,inactive,inactive,inactive,inactive,inactive,inactive,inactive,inactive,inactive,inactive,inactive,inactive,inactive,inactive,inactive,,,,,
CC(C)(C)c1ccc(CCOc2ncnc3ccccc23)cc1,inactive,inactive,inactive,inactive,inactive,inactive,inactive,inactive,inactive,inactive,inactive,inactive,inactive,inactive,inactive,inactive,,,,
CC(Oc1cc(Cl)c(Cl)cc1Cl)C(=O)O (stereo not given),inactive,inactive,inactive,inactive,inactive,inactive,inactive,inactive,inactive,,inactive,,inactive,inactive,inactive,,,,,
CCC(C)(C)O,inactive,inactive,inactive,inactive,inactive,inactive,inactive,inactive,,,inactive,,,inactive,,,,,,
O=C(O)C(F)(F)C(F)(F)C(F)(F)C(F)(F)C(F)(F)C(F)(F)C(F)(F)C(F)(F)F,inactive,inactive,inactive,inactive,inactive,inactive,inactive,inactive,inactive,,inactive,,,inactive,inactive,,,,,
CCCCC#N,inactive,inactive,inactive,inactive,inactive,inactive,inactive,inactive,inactive,,inactive,inactive,,inactive,inactive,,inactive,,,
CCCCC(CC)CO[N+](=O)[O-] (stereo not given),inactive,inactive,inactive,inactive,inactive,inactive,inactive,inactive,inactive,inactive,inactive,inactive,inactive,inactive,inactive,inactive,inactive,,,
O=C1NC(=O)C(=O)C(=O)N1,inactive,inactive,inactive,inactive,inactive,inactive,inactive,inactive,,,inactive,inactive,inactive,inactive,inactive,,,,,
CCc1ccccc1N,inactive,inactive,inactive,,inactive,inactive,inactive,inactive,inactive,,inactive,inactive,,inactive,inactive,,inactive,,,
Cc1ncc(C[n+]2csc(CCO)c2C)c(N)n1,inactive,inactive,,,inactive,inactive,inactive,inactive,,inactive,inactive,inactive,,inactive,inactive,inactive,inactive,,,
CC(C)[C@@H](C(=O)O[C@@H](C#N)c1cccc(Oc2ccccc2)c1)c1ccc(Cl)cc1,inactive,inactive,,inactive,inactive,inactive,inactive,inactive,,,inactive,inactive,,inactive,inactive,,inactive,,,
N#CC(C#N)=Cc1ccc(O)c(O)c1,inactive,,inactive,,inactive,inactive,inactive,inactive,7.5 µM (active),,inactive,,,inactive,inactive,,inactive,inactive,inactive,inactive
CCc1cnc(C2=NC(C)(C(C)C)C(=O)N2)c(C(=O)O)c1 (stereo not given),inactive,inactive,,inactive,inactive,inactive,inactive,inactive,inactive,,inactive,inactive,,inactive,inactive,,inactive,,,
CCCCOC(=O)CCC(=O)OCCCC,inactive,inactive,,,inactive,inactive,inactive,inactive,inactive,inactive,inactive,,,inactive,inactive,,inactive,,,
CCCCCCCCP(=O)(O)O,inactive,inactive,,inactive,inactive,inactive,inactive,inactive,inactive,inactive,inactive,inactive,,inactive,inactive,inactive,inactive,,,
CC(C)(C#N)C(C)(C)C#N,inactive,inactive,,inactive,inactive,inactive,inactive,inactive,,inactive,inactive,,,inactive,inactive,,inactive,,,
O=C(O)C(Cl)(Cl)Br,inactive,inactive,,inactive,inactive,inactive,inactive,inactive,,,inactive,inactive,,inactive,inactive,inactive,inactive,,,
CC(C)CCON=O,inactive,inactive,,inactive,inactive,inactive,inactive,inactive,inactive,inactive,inactive,inactive,,inactive,inactive,,inactive,,inactive,
CCCC[P+](CC)(CCCC)CCCC (tested in a mixture with another compound),inactive,inactive,,inactive,inactive,,inactive,inactive,inactive,,,,,inactive,inactive,,inactive,,,
C[N+](C)(C)CCOC(=O)C(O)(c1ccccc1)c1ccccc1,inactive,inactive,,inactive,inactive,inactive,inactive,inactive,inactive,inactive,inactive,inactive,,,,inactive,inactive,,inactive,
C=CCc1ccc(OC(=O)Cc2ccccc2)c(OC)c1,inactive,inactive,,inactive,inactive,inactive,inactive,inactive,inactive,inactive,inactive,inactive,,inactive,,inactive,inactive,,,
CC[N+]1(C)CCCC(OC(=O)C(O)(c2ccccc2)c2ccccc2)C1 (stereo not given),inactive,inactive,,inactive,inactive,inactive,inactive,inactive,inactive,,inactive,inactive,,inactive,inactive,,,,inactive,
COc1ccccc1N1CCNCC1,inactive,inactive,,,inactive,inactive,inactive,inactive,inactive,inactive,inactive,,,inactive,inactive,inactive,inactive,,inactive,
CC(Oc1cccc(Cl)c1)C(=O)O (stereo not given),inactive,inactive,,inactive,inactive,inactive,inactive,inactive,,inactive,inactive,inactive,,inactive,inactive,,inactive,,,

# From PubChem BioAssay (Tox21)
